From PubChem
Rce1 inhib: yeast Ras-converting enzyme inhibition; yeast membranes, quenched prenylated peptide cleavage fluorescence; calls only; actives 0.27% (n = 290,000); AID 2563;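 active = fall in fluorescence gain of 50% or more versus controls, with final raw signal at or below 3038400; inconclusive = same 50% fall but final raw signal above 3038400; inactive = fall in fluorescence gain under 50%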;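 note: plate controls were neutral control wells for no effect and wells lacking membranes for full effect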
Platelet DG rel: platelet dense granule release activity | human platelet-rich plasma, SFLLRN dense granule ATP release, luminescence | inhibition, %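 (compounds screened at 7.5 µM in platelet-rich plasma)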 | actives 0.22% (n = 300,000);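 active = mean replicate score, as percent of positive control, at or above 50; inconclusive = mean below 50 but at least one replicate at or above 50; inactive = mean and every replicate below 50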
Granule exo inh: blocks lytic granule exocytosis | inhibition, % at 10 µM | TALL-104 LAMP-1 surface exposure, flow cytometry; cells stimulated with thapsigargin and PMA | AID 651702 | actives 0.66% (n = 360,000);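 active = inhibition above about 55%, limit read from the data; inconclusive = no clear call, values can overlap the other calls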
ABHD5-PLIN5 inh: ABHD5-PLIN5 protein interaction inhibition | Split G. princeps luciferase complementation, luminescence, 4 h | inhibition, % at 4 µM | actives 0.78% (n = 360,000);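 active = inhibition above the mean inhibition across every tested compound plus 3 SD, cut at about 22% in these data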;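 note: 0% = DMSO only wells and the 100% control is not disclosed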
Target sequence (Q00G26 whole entry, looked up): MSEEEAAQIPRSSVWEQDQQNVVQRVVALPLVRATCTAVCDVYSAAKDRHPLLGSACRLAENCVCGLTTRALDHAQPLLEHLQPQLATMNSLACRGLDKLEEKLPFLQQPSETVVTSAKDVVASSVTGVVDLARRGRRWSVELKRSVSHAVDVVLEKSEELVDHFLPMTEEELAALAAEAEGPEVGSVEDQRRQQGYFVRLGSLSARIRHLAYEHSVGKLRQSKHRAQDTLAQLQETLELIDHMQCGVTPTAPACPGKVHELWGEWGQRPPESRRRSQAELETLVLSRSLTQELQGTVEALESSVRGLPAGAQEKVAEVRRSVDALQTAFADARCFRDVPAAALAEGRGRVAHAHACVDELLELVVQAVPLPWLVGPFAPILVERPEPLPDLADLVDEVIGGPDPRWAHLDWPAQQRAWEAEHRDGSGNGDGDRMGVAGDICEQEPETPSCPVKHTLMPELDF
Target sequence (Q8WTS1 whole entry, looked up): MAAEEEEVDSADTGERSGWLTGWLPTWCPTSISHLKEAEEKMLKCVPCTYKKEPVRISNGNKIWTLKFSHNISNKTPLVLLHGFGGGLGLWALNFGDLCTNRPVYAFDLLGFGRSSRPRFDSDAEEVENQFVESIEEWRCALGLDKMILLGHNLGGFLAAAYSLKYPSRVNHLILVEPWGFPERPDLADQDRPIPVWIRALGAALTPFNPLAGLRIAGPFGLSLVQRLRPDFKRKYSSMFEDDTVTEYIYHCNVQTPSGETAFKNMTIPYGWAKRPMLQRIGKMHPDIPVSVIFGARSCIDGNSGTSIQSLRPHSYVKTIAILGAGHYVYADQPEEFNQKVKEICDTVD
M18AAP inhibitor: PfM18AAP enzyme inhibition. recombinant PfM18AAP, H-Glu-NHMec fluorogenic cleavage. inhibition, % at 7.35 µM. actives 1.2% (n = 290,000);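 active = inhibition above the campaign mean inhibition over all tested compounds plus 3 SD, cut at about 28% in these data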;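 note: 0% = plate median of test compound wells and 100% = 2 mM ZnCl2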
An asterisk follows results filed as active; i = inactive; u = inconclusive; x = not tested or not shown; + = active, no number. Shown are actives, neighbours in structure and some others; about 2.6% of the full set was active somewhere.

SMILES	Rce1 inhib	Platelet DG rel	Granule exo inh	ABHD5-PLIN5 inh	M18AAP inhibitor
COc1ccc(OC)c(NC(=O)CS(=O)(=O)Cc2nc(-c3ccccc3C)oc2C)c1	i	51*	-3	6	4
c1coc(-c2nc(-c3ccncc3)no2)c1	i	x	-1	5	4
O=C1NC(=O)C2(CCC(C(=O)O)C2)N1 (configuration not stated)	i	50*	1	-1	-2
CC(/C=N\NC(=O)CN1CCN(S(=O)(=O)c2ccc(C)cc2)CC1)=C\c1ccccc1	+	-3	-1	-5	-3
CC[n+]1ccccc1/C=C1\Sc2ccc(C)cc2N1C	i	-14	-5	4	-10
CC(=O)C1=CCC(c2ccccc2)N(Cc2ccccc2)C1 (configuration not stated)	x	x	9	20	x
C=CCCC1(C)C(=O)N(c2ccccc2)c2ccccc21 (configuration not stated)	i	-1	-2	-2	-3
Cc1cccc(CS(=O)(=O)c2nnc([C@H](Cc3ccccc3)NC(=O)OC(C)(C)C)o2)c1	i	8	34	43*	-145
CCN(CC)c1ccc(/C=N/NC(=O)c2ccoc2C)cc1	i	67*	1	-5	-7
CCC(c1nc2ccccc2[nH]1)n1c(-c2ccc3ccccc3c2)nc2ccccc21 (configuration not stated)	x	x	6	2	x
O=[N+]([O-])c1ccc(N/N=C\c2cccn2-c2ccccc2)nc1	i	-1	57*	13	47*
COc1ccc2c(c1)C(C)=CC(C)(C)N2S(=O)(=O)c1ccc(NC(C)=O)cc1	i	-3	52	0	-14
NNC(=O)CNC(=O)CNS(=O)(=O)c1ccccc1	i	-17	0	-4	3
CC(=O)Nc1ccc(C2=NN(c3ccccc3)C(c3cccs3)C2)cc1 (configuration not stated)	i	-2	-2	-7	2
COc1ccc2c(C(=O)CN3CCSCC3)c[nH]c2c1	i	0	-2	-5	-1
CCN1C=CC(=C2C(=O)c3ccccc3C2=O)C=C1	i	53*	-1	3	6
O=C(CSc1nc2ccccc2c(=O)n1-c1ccccc1)c1c[nH]c2ccccc12	i	-1	-1	-10	-3
Cc1ccc(NC2=C(NC(=O)c3ccccc3)C(=O)c3ccccc3C2=O)cc1Cl	i	2	23	-12	-10
CCS(=O)(=O)N1CCN(C2CCC(c3ccccc3)CC2)CC1 (configuration not stated)	+	-3	-2	-6	3
CCCC(=O)Nc1nc(C)c(-c2csc(Nc3ccc(Cl)cc3)n2)s1	i	6	2	-20	-1
COc1cccc(C2C(C#N)=C(N)Oc3cc(C)n(Cc4ccco4)c(=O)c32)c1 (configuration not stated)	i	-9	-1	22*	4
CN1CCN(C(=O)CCCN2C(=O)/C(=C/c3ccccc3)SC2=S)CC1	i	-7	61*	0	4
COc1cc(/C=N/N=C/c2cc(OC)c(O)c(OC)c2)cc(OC)c1O	i	5	0	1	30*
CCOc1ccc(CNc2ncnc(N)n2)cc1	i	2	1	2	-1
COc1cc2ccccc2cc1C(=O)N(CCN(C)C)c1nc2c(F)cc(F)cc2s1	i	-4	8	-1	-14
SMILES	Rce1 inhib	Platelet DG rel	Granule exo inh	ABHD5-PLIN5 inh	M18AAP inhibitor
Cc1cccc(C(=O)N2CCc3ccccc3C2)c1[N+](=O)[O-]	x	2	1	1	7
Cc1ccc(Oc2nc3ccccn3c(=O)c2/C=C(\C#N)C(=O)NC2CCS(=O)(=O)C2)c(C)c1 (configuration not stated)	i	51*	79*	17	2
COc1ccccc1C(CNC(=O)c1cccc(S(=O)(=O)N2c3ccccc3CC2C)c1)N(C)C (configuration not stated)	x	x	-8	23*	x
Fc1cccc(Cc2c(-c3cccc(Cl)c3)nc3c4ccccc4ccn23)c1	x	x	-3	-6	x
CCc1ccc(C(=O)COC(=O)c2cc([N+](=O)[O-])ccc2NCCO)cc1	i	15	-2	5	-9
CC(C)COC(=O)C(C#N)c1nc2ccccc2nc1N1CCN(Cc2ccc3c(c2)OCO3)CC1 (configuration not stated)	i	-13	2	-2	1
CCO[C@@H]1OC(C(=O)N2CCN(Cc3ccccc3)CC2)=C[C@H](c2ccccc2)[C@H]1CCCO	+	-2	3	10	6
Cc1ccc(-c2c3c([nH]c(=S)c2C#N)CCCC3)o1	i	1	-3	13	31*
CC(=O)Nc1ccc(S(=O)(=O)Nc2cccc(-c3nc4ccccc4o3)c2)cc1	+	-2	0	0	3
C/C=C(/C)C(=O)O[C@@H]1[C@H](OC(C)=O)c2c(ccc3ccc(=O)oc23)OC1(C)C	i	5	61*	6	0
CCOC(=O)c1c(C)[nH]c(C2=NNC(=NC3CC3)SC2)c1C	x	-3	0	-11	44*
O=C(NCc1ccccc1)C(c1cc2ccccc2o1)n1c(=O)c(-c2ccccc2)nc2ccccc21 (configuration not stated)	x	x	1	4	x
COc1ccc(C(=O)/C=C/C(=O)N(CC(=O)NC2CCCCC2)Cc2cccs2)c(O)c1	x	23	53	70*	3
CC(C)(C)OC(=O)N1CCC(c2cc(=O)n3[nH]cc(C(=O)Nc4ccc(F)c(Cl)c4)c3n2)CC1	+	0	4	-7	5
COc1ccc(-n2nc(C(=O)NCC(=O)NCc3ccc(F)cc3)c3ccccc3c2=O)cc1	+	-1	-7	4	7
O=C(Nc1cccnc1)c1cc(-c2ccc(Cl)c(Cl)c2)on1	i	55*	4	5	-15
O=C(O)CSCC(=O)Nc1ccc(-c2nc3ccccc3s2)cc1	+	18	13	-3	14
O=C(COC(=O)c1ccc(Cl)c(S(=O)(=O)N2CCCC2)c1)NCc1cccs1	i	-3	1	-4	-20
C/C(=N\NC(=O)c1c(C)nc2ccccn12)c1ccc(O)cc1O	i	1	-6	8	29*
Cc1ccc(NN2C(=O)C=CC2=O)cc1	i	-15	0	-1	-10
C=CCn1c(N2CCCCCC2)nc2c1c(=O)n(C)c(=O)n2C	+	-1	-1	3	1
Cc1cc(=O)[nH]c(SCC(=O)Nc2ccc(C)c(S(=O)(=O)N3CCCCC3)c2)n1	i	-8	-6	-1	0
O=C1CN(S(=O)(=O)c2ccc([N+](=O)[O-])cc2)CC(=O)N1	+	-22	-12	6	2
O=C(NCC1CCCO1)c1ccc(COc2ccc(F)cc2)o1 (configuration not stated)	i	3	3	10	-7
C#CCOCCOCCOCCNc1nc(N2CCN(C(=O)CCCCCCCCCCNC(=O)[C@H](CCCCN)n3cc(CCCC(=O)O)nn3)CC2)nc(N2CCN(C(=O)CCCCCCCCCCNC(=O)[C@H](CCCN=C(N)N)n3cc(C[C@@H](C)CC)nn3)CC2)n1	i	-10	18	45*	x
COc1ccc(-c2c(C)nn3c(-c4ccccc4)cc(C)nc23)cc1	i	1	0	-2	2
CSc1nc(O)c(Nc2cccc(Cl)c2)c(=O)[nH]1	i	1	3	-3	31*
